Source: PubChem
ABHD5 PLIN5 PPI: ABHD5-PLIN5 protein interaction inhibition | Q00G26+Q8WTS1 | Split G. princeps luciferase complementation, luminescence, 4 h | inhibition, % at 4 µM | 360,000 compounds, 0.78% hits;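 active = inhibition above the mean inhibition across every tested compound plus 3 SD, cut at about 22% in these data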;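 also: 0% = DMSO only wells and the 100% control is not disclosed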
CRFR2-BP antag: antagonists of CRF-binding protein/CRF-R2 receptor complex. 350,000 compounds, 0.59% hits. HEK293 CRF-R2/CRF-BP, CRF-induced calcium fluorescence. inhibition, % at 11.8 µM;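 active = inhibition of the ligand-induced calcium signal above about 50% at the single tested concentration, limit read from the data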
NOD2 RIPK2 PPI: blocks binding of human NOD2 to RIPK2; O43353; CHO BLA complementation NOD2-RIPK2, CCF4 ratio; inhibition, % at 4.98 µM; 360,000 compounds, 0.38% hits; AID 624267; in the data active = inhibition above about 21%;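 also: 0% = vehicle only and 100% = reference blocker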
HTR2A ag: agonists of mouse serotonin 5-HT2A receptor (HTR2A). P35363. CHO-K1 mHTR2A beta-arrestin complementation, luminescence; percent of 30 µM serotonin response. activation, % at 7.6 µM. 360,000 compounds, 0.66% hits. AID 624169;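 active = activation above a run cutoff, the mean activation of all tested compounds plus 3 SD, cut at about 14% in these data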;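 also: 0% = plate median of compound wells and 100% = 30 µM serotonin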
TLR9-MyD88 inh: inhibitors of human TLR9-MyD88 binding; 340,000 compounds, 0.21% hits; Q9NR96+Q99836; AID 504734; CHO BLA complementation TLR9-MyD88, CCF4 FRET ratio; inhibition, % at 4.98 µM;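 active = inhibition above the mean over all tested compounds plus 3 SD, cut at about 21% in these data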;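 also: 0% = DMSO only wells and 100% = clavulanate BLA inhibitor control wells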
TLR4-MyD88 BLA: inhibitors of human TLR4-MyD88 binding. 200,000 compounds, 0.18% hits. AID 861. O00206+Q99836. HeLa CL3-4 TLR4/MyD88 BLA complementation, FRET ratio. inhibition, % at 8.4 µM; in the data active = inhibition above about 25%;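 also: 0% = vehicle and 100% = reference inhibitor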
The depositor's hits bear a star; nt = no result shown. Shown are actives, neighbours in structure and some others; about 2.4% of the full set was active somewhere.

SMILES | ABHD5 PLIN5 PPI | CRFR2-BP antag | NOD2 RIPK2 PPI | HTR2A ag | TLR9-MyD88 inh | TLR4-MyD88 BLA
COc1ccc(-c2ccc3[nH]c4c(c3c2)CCN2C(=O)[C@@H]([C@H](C)O)[C@@H](N(C)C(=O)Nc3ccc(F)cc3)C[C@@H]42)cc1 | 7 | 3 | 1 | 2 | 4 | nt
Cc1ccc(N2CCN(C(C(=O)Nc3c(C)cccc3C)c3cc4ccccc4o3)CC2)cc1 (stereo not drawn) | -8 | nt | -1 | 0 | nt | nt
Cc1cccc(NC(=S)NCc2ccccn2)c1 | -5 | 1 | 4 | -3 | -6 | -8
COc1ccc(-c2ccnc(SCC(=O)N3CCN(c4ccccc4)CC3)n2)cc1 | -1 | 61* | 3 | 3 | nt | nt
Fc1cccc(Cc2c(C3CCCCC3)nc3c4ccccc4ccn23)c1 | -4 | nt | -10 | 0 | nt | nt
COc1ccc(Cl)cc1NC(=O)C(C)NC(c1ccccc1)c1ccccc1 (stereo not drawn) | -8 | 53* | -1 | -1 | 15 | -9
C[C@H](NC(=O)[C@@H]1Cc2ccccc2CN1)C(=O)NC1CCCCC1 | 4 | 93* | -4 | -2 | -1 | nt
COc1ccc(-c2nc3c(Cl)cc(C(F)(F)F)cn3c2Cc2ccsc2)cc1OC | -5 | nt | -15 | -1 | nt | nt
O=C1/C(=C/c2ccc(O)c(O)c2)Oc2cc(O)ccc21 | 7 | -51 | 13 | -4 | 13 | nt
Cc1noc(NS(=O)(=O)c2ccc(NC(=O)CS(=O)(=O)c3ccccc3)cc2)c1C | -7 | 60* | -5 | 6 | -10 | 4
Cc1cc(C)nc(SCc2nnc(SCc3ccc([N+](=O)[O-])cc3)n2Cc2ccco2)n1 | 5 | 79* | 1 | 3 | -2 | 7
S=C(Nc1ccc(Cl)cc1)NN1CCOCC1 | 2 | 15 | -10 | -2 | 4 | 4
COc1ccc(C2(CNC(=O)c3cc(OC)c(OC)c(OC)c3)CCCC2)cc1OC | 8 | 23 | 3 | 0 | -5 | nt
Nc1nc(N)c2cc(CNc3ccc(Cl)c(Cl)c3)ccc2n1 | 2 | -27 | 6 | -6 | -5 | nt
CCOC(=O)c1cccc(NS(=O)(=O)Cc2ccccc2)c1 | -2 | 149* | 0 | -3 | -12 | -2
Cc1ccc(C)c(S(=O)(=O)C(C#N)c2nc3ccccc3nc2N2CCOCC2)c1 (stereo not drawn) | -10 | 63* | -14 | 1 | 3 | 5
Cc1ccc(N2CCN(CC(O)COc3ccc([N+](=O)[O-])cc3)CC2)cc1 (stereo not drawn) | 2 | 33 | 0 | -4 | 2 | -2
NC(=O)c1sc2nc(-c3ccccc3)ccc2c1N | -3 | 1 | -4 | -6 | 5 | nt
CC1(O)CC(c2ccc(Cl)cc2)=NN1C(=O)c1ccc([N+](=O)[O-])cc1 (stereo not drawn) | 5 | 100* | -3 | 2 | -4 | -5
CCCCC1(C)OC(=O)C(=Cc2ccc(-c3ccc(Cl)c(C(=O)O)c3)o2)C(=O)O1 (stereo not drawn) | 3 | 61* | -19 | 3 | 10 | nt
CC(=O)Nc1ccc(NC(=O)COc2ccc([N+](=O)[O-])cc2)cc1 | 6 | 60* | 0 | 1 | -3 | -5
CC1(C(=O)NS(=O)(=O)c2ccc(F)cc2F)CCN1C(=O)C/C=C/c1ccccc1 (stereo not drawn) | 11 | nt | 14 | 9 | nt | nt
CC1=C2C3OC(=O)C(C)C3CCC2(C)C=C(Br)C1=O (stereo not drawn) | 5 | 5 | -16 | 7 | 6 | nt
COc1ccc([N+](=O)[O-])cc1NC(=O)c1ccccc1SC | 3 | 100* | 5 | -3 | -6 | -1
COc1ccc(/C=N/n2c(-c3n[nH]c4c3CCC4)n[nH]c2=S)cc1 | -3 | 100* | 1 | 0 | -4 | nt
O=S1(=O)CC(N2CCN(c3ccccn3)CC2)CN1C1CCCCC1 (stereo not drawn) | 14 | nt | -3 | -2 | nt | nt
O=c1cc(-c2ccccc2)ss1 | 3 | 90* | -3 | 1 | -5 | nt
C#CCOCCOCCOCCNc1nc(N2CCN(C(=O)CCCCCCCCCCNC(=O)[C@@H](CCSC)n3cc(CCO)nn3)CC2)nc(N2CCN(C(=O)CCCCCCCCCCNC(=O)[C@H](CCCN=C(N)N)n3cc(C[C@@H](C)CC)nn3)CC2)n1 | 64* | 6 | 41* | 0 | -1 | nt
CC(C)(C)OC(=O)N1CCN(C(c2ccnc3ccccc23)c2nnnn2-c2ccc3c(c2)OCCO3)CC1 (stereo not drawn) | 0 | nt | 4 | 0 | nt | nt
